CSC inhib: cancer stem cell viability inhibitors, primary screen, luminescence; inhibition, % at 7.5 µM; hit rate 1.1% among 300,000; AID 2717, 2010; cancer stem cell-like cells viability; in the data active means inhibition above about 75%; tested in HMLE shEcad cells
Mdm2 MdmX PPI: inhibitors of human Mdm2-MdmX association, primary screen, cell-based, luminescence, split luciferase, SaOS-2, uHTS | Protein Mdm4 (Homo sapiens) + E3 ubiquitin-protein ligase Mdm2 (Homo sapiens), … | SaOS-2 split-luciferase Mdm2/MdmX complementation | inhibition, % at 8 µM | hit rate 3% among 330,000 | AID 485346, 2010;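 active means inhibition of at least 50% at 8 µM in the primary screen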
697 NFkB inh: inhibitors of PMA/ionomycin-induced NF-kB reporter, 697 cells, primary screen, B-cell NF-kB inhibitor project, cell-based, luminescence, uHTS | 697 B-cell NF-kB luciferase reporter, 16 h | inhibition, % at 4 µM | hit rate 0.33% among 330,000; in the data active means inhibition above about 35%
Beta apoptosis: inhibitors of cytokine-induced beta cell apoptosis, primary screen, luminescence. hit rate 0.8% among 300,000. protection from apoptosis, % (test concentration not listed). AID 435005, 2010. INS-1E cytokine-induced death, ATP luminescence, 48 h; percent of positive-control rescue, neutral wells zero;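 active means Every replicate reaches about 75%, or at least half do and their mean reaches it too, limit read from the data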;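 further: 0% = cytokine-treated negative control wells and 100% = positive control rescue; higher means more ATP so stronger rescue from cytokine killing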
Gli-Sufu antag: Gli-Sufu pathway antagonists, primary screen, luciferase luminescence, Sufu-KO-LIGHT cells, uHTS. Sufu-KO-LIGHT fibroblasts, Gli luciferase reporter luminescence. hit rate 0.74% among 340,000. inhibition, % at 5 µM. AID 588413, 2011;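 active means inhibition above about 55%, limit read from the data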;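 further: 0% = DMSO-treated cells and 100% = wells with medium but no cells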
Jurkat NFkB inh: inhibitors of induced NF-kB luciferase reporter, primary screen, TCR NF-kB activation inhibitor project, cell-based, luminescence, uHTS | Jurkat, PMA/ionomycin-induced NF-kB luciferase reporter | inhibition, % at 4 µM | hit rate 0.53% among 330,000 | AID 435003, 2010; in the data active means inhibition above about 50%
Mdm2-MdmX conf: Mdm2-MdmX complex disruptors, retested hits, confirmation, luminescence, single concentration. shares compounds with Mdm2 MdmX PPI. Mdm2-MdmX binding, luminescent assay. inhibition, % at 8 µM. hit rate 55% among 10,000. AID 489028, 2010; in the data active means inhibition above about 40%
FLuc counter: full-length luciferase signal inhibition, confirmation, counter-screen for Mdm2/MdmX interaction inhibitor project, cell-based, single concentration, SaOS-2 | shares compounds with Mdm2 MdmX PPI | SaOS-2 full-length luciferase counterscreen, luminescence | inhibition, % at 8 µM | hit rate 77% among 6,200 | AID 504607, 2011;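 active means mean inhibition at 8 µM reaching about 37%, which flags the compound as non-specific, limit read from the data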;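 further: p53-null SaOS-2 cells with luciferase driven by a doxycycline-inducible promoter; compound on cells about two nights before reading with doxycycline added after day one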
Active calls of the source: *; . = no result shown. Hits are enriched below; roughly 4.5% of the tested compounds scored in any of these assays.

SMILES	CSC inhib	Mdm2 MdmX PPI	697 NFkB inh	Beta apoptosis	Gli-Sufu antag	Jurkat NFkB inh	Mdm2-MdmX conf	FLuc counter
O=C1C=C(c2ccc3ncccc3c2)C[C@@H](c2ccc(Cl)cc2)C1	56.8	54.1*	-15.9	3.6	2.9	48.6	46.3*	82.7*
CCn1cc(C(=O)NCCCN2CC(C)CC(C)C2)c(=O)c2cc(S(=O)(=O)N(C)C)ccc21 (stereo not given)	-1.3	11.2	-0.3	-5.7	-2.4	-5.1	.	.
Oc1ccc(CN2CCN(c3ccccc3)CC2)c2cccnc12	-6.3	78.3*	-24.8	43.2	12.1	4.3	65.5*	66.7*
O=c1c2ccccc2nc(/C=C/c2cc(Br)ccc2O)n1CCO	53.3	64.9*	22.5	-6.9	2.6	15.0	56.6*	32.4
O=C(COc1ccc(C(=O)NCCc2ccccc2)cc1)Nc1ccccc1	-2.0	-20.8	24.8	-11.6	-16.7	3.5	.	.
CC(C)Cn1c(=O)c(C(=O)Nc2ccncc2)c(O)c2ccccc21	135.4*	68.8*	0.3	18.5	-10.6	17.5	50.5*	37.9*
Cc1cc(C(=O)CN2C(=O)NC(C)(c3ccccc3)C2=O)c(C)n1CC1CCCO1 (stereo not given)	.	12.1	0.6	0.3	-4.2	3.4	.	.
O=S(=O)(CC(CN1CCCCC1)N1CCCCC1)c1ccccc1 (stereo not given)	27.4	72.2*	17.9	-3.5	22.4	4.2	65.5*	17.1
C=CCNC(=S)NNC(=O)CCC(O)CCCCC (stereo not given)	-2.8	54.3*	-8.4	-4.6	-1.0	1.4	-7.7	.
CCn1cc(C(=O)N(C)CC(OC)OC)c(=O)c2cc(S(=O)(=O)N3CCOCC3)ccc21	-6.1	10.3	-3.1	-3.2	-16.7	6.0	.	.
COc1ccc2c(c1)c(=O)oc1c(C)c(OCC(=O)N3CCc4ccccc4C3)ccc12	6.3	52.7*	-3.5	-3.0	21.2	-5.9	13.2	.
Cc1ccc(C)c(N2CCN(CCCNC(=O)CCC(=O)N3CCOc4ccc(Cl)cc43)CC2)c1	43.8	78.0*	-20.8	6.4	.	20.7	42.6*	55.8*
CC(C)[C@H](NC(=O)c1ccccc1)C(=O)NCCc1ccccc1	-7.0	9.0	8.5	3.0	0.2	-6.1	.	.
Cc1ccc(/C=N\NC(=O)COc2ccc(C)cc2[N+](=O)[O-])cc1	-0.5	-14.6	13.2	-10.4	-11.8	0.0	.	.
O=C(COc1ccc(Br)cc1)NCCNC(=O)c1ccccn1	-10.8	-11.0	-0.7	3.6	-3.5	7.7	.	.
O=C1/C(=C/c2ccccc2Cl)SC(=S)N1CCCC(=O)N(CCO)c1ccccc1	26.7	97.8*	15.3	.	22.3	19.9	15.4	.
Cc1cc2oc(=O)cc(CN3CCCCC3C)c2cc1Cl (stereo not given)	-11.3	8.2	17.1	-1.6	1.8	13.8	.	.
COc1ccc2c(C)cc(SCC(=O)NC3CCCC3)nc2c1	-2.9	30.6	-3.0	3.0	-4.8	0.8	.	.
COc1ccc(NC(=O)c2cc3c([nH]c4ccccc43)c(C)n2)cc1	10.8	-16.5	-30.9	1.6	-2.2	-42.7	.	.
OCC1OC(n2cnc3c(NCc4ccccc4O)ncnc32)C(O)C1O (stereo not given)	.	.	.	.	30.5	.	.	.
CCN(c1ccccc1)S(=O)(=O)c1ccc(Cl)c(NC(=O)c2ccc(=O)[nH]n2)c1	.	52.8*	8.5	-1.0	-5.2	5.2	-3.0	.
COc1ccc(Cl)cc1NC(=O)NCC1CCN(Cc2cc(C)ccc2C)CC1	6.5	57.7*	1.7	6.3	5.5	20.6	36.3	.
CCCCCCCCCC[N+](C)(C)CC/C=C1/c2ccccc2Sc2ccc(Cl)cc21	105.6*	82.8*	-0.4	91.4*	15.9	-0.4	76.5*	19.3
N#CC(C#N)=c1ccc2c(c1)NC1(CCCCC1)N=2	61.9	70.9*	-38.2	20.2	-12.2	43.2	49.9*	19.8
O=C(CCl)c1ccc2c(c1)CCN2C(=O)C1CCCCC1	24.5	96.6*	13.1	-8.5	41.1	13.3	53.0*	79.2*
SMILES	CSC inhib	Mdm2 MdmX PPI	697 NFkB inh	Beta apoptosis	Gli-Sufu antag	Jurkat NFkB inh	Mdm2-MdmX conf	FLuc counter
COc1ccc(/C=N/NC(=O)c2ccc3ccccc3c2)cc1OS(=O)(=O)c1ccc(NC(C)=O)cc1	.	68.4*	2.5	.	13.2	37.5	54.9*	57.8*
O=C(/C=C/c1ccc2ccccc2n1)N1CCN(S(=O)(=O)c2ccccc2F)CC1	19.5	75.6*	15.4	-0.6	18.1	11.4	79.8*	25.5
O=C(CNS(=O)(=O)c1ccc([N+](=O)[O-])cc1)N/N=C/c1ccc(O)cc1O	71.0	34.3	2.8	44.8	6.1	11.3	.	.
O=C(C1=C[C@@H](c2coc3ccccc3c2=O)C[C@@H](OCc2ccc(CO)cc2)O1)N1CCN(Cc2ccc3c(c2)OCO3)CC1	-7.4	-24.9	-9.7	3.5	38.2	11.3	.	.
O=C(NCCc1ccccc1)C1CCC(=O)N(CCCN2CCCC2=O)C1 (stereo not given)	-11.4	23.4	-4.2	-5.8	4.9	1.0	.	.
O=C(C[C@H]1C[C@H](C(=O)N2CCCCC2)[C@@]2(CCc3ccccc3)c3[nH]c4ccc(Cl)cc4c3CCN2C1=O)NCCN1CCOCC1	.	83.1*	22.8	.	-0.2	.	42.1*	42.1*
Cc1cccc(NC(=O)CN2C(=O)S/C(=C\c3ccccn3)C2=O)c1	2.5	84.0*	7.9	4.2	-12.6	11.0	24.6	.
CCOC(=O)c1c(C)[nH]c(C(=O)COC(=O)c2ccccc2NC(=O)c2ccco2)c1C	-3.9	63.4*	-6.5	-4.0	12.4	-4.5	16.4	.
O=C(NCc1cccnc1)/C(=C\c1ccc(-c2ccc(Br)cc2)o1)S(=O)(=O)c1ccccc1	10.3	95.7*	15.1	107.1*	4.5	19.6	98.9*	51.4*
Cc1ccsc1CN(C)C(=O)CN1C(=O)NC2(CCCc3ccccc32)C1=O (stereo not given)	10.6	-11.7	-7.2	-5.5	1.2	-13.2	.	.
Cc1cc(Sc2nc(N)ncc2[N+](=O)[O-])ncn1	15.3	13.7	-3.0	-13.5	-2.5	14.0	.	.
CC(C)Nc1cc(C(C)(C)C)nc2c(-c3ccccc3)cnn12	48.7	24.0	-94.4	.	-32.1	-58.1	.	.
CCn1c(=O)c(C(=O)NNC(=O)c2ccccc2)c(O)c2ccccc21	-0.2	50.0	2.7	7.6	3.3	3.3	42.6*	54.2*
CC1CCCC(NC(=O)COC(=O)c2n[nH]c3ccccc23)C1C (stereo not given)	-26.4	22.5	2.4	-1.9	-3.5	16.6	.	.
